According to PubChem BioAssay (NCATS):
Records with an inconclusive call do not appear. A number with no mark means an inactive call. The source made the active and inactive calls. Calls follow the shape of the dose curve; as a rule, active = well fitted inhibition curve with a large enough effect; inconclusive = small, poorly fitted or top-dose-only effect; inactive = flat fitted curve, though single readings scatter.

Key:
Assay in all cases: Cytotoxic Profiling of Annotated Libraries Using Quantitative High-Throughput Screening (AID 1296008); also: nearly all actives have a fitted effect of over 60% in size
Settings in all cases: Five cell lines viability, CellTiter-Glo ATP luminescence, 48-72 h; max response: active compounds read low
CRL-7250 = system: CRL-7250
Method in brief: (§1)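 Cytotoxicity was measured as CellTiter-Glo ATP luminescence, read after 10 min at room temperature. Compound treatment of the cells lasted 48 or 72 hr at 37 degrees Celsius in a qHTS format.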

HEK293 = system: HEK293
Method in brief: as §1

HaCat = system: HaCat
Method in brief: as §1
% is scaled to controls: 0 for no effect and ±100 for the full control effect; potency is read from the fitted curve at half-maximal effect.

## CCN(CC)CC(=O)Oc1ccc(NC(C)=O)cc1
CRL-7250
  max response: -7.74%
HEK293
  outcome: inactive
HaCat
  outcome: inactive

## CCOC(=O)CN1CCCC1=O
CRL-7250
  max response: 1.6%
HEK293
  max response: -12.9%
HaCat
  max response: -7.15%

## C/C(=C1\CCOC(=O)S1)N(C=O)Cc1cnc(C)nc1N
CRL-7250
  max response: -21.8%
HEK293
  max response: -12.5%
HaCat
  max response: 0.182%

## CC1(C)OC(=O)Nc2ccc(Br)cc21
CRL-7250
  outcome: inactive
HEK293
  outcome: inactive
HaCat
  outcome: inactive

## Oc1ccccc1-c1nnco1
CRL-7250
  outcome: inactive
HEK293
  outcome: inactive
HaCat
  outcome: inactive

## Cc1cnc(NS(=O)(=O)c2ccc(N)cc2)nc1
CRL-7250
  outcome: inactive
HEK293
  max response: -11.8%
HaCat
  outcome: inactive

## CN(C)CCN1CCN(c2cccc(Cl)c2)C1=O
CRL-7250
  max response: -6.51%
HEK293
  outcome: inactive
HaCat
  outcome: inactive

## CCCCN(CCN(CCCC)C(=O)N1CCOCC1)C(=O)N1CCOCC1
CRL-7250
  max response: -1.09%
HEK293
  max response: -9.35%
HaCat
  outcome: inactive

## Brc1ccc([C@H]2CN3CCSC3=N2)cc1
CRL-7250
  max response: -3.15%
HEK293
  max response: 3.24%
HaCat
  max response: -7.1%

## Fc1ccc(C(c2ccc(F)cc2)N2CCNCC2)cc1
CRL-7250
  outcome: inactive
HEK293
  max response: -6.69%
HaCat
  max response: -17.9%

## O=C(Oc1ccccc1)c1cccc(C(=O)Oc2ccccc2)c1
CRL-7250
  max response: -12.1%
HEK293
  max response: 3.23%
HaCat
  outcome: inactive

## COC(=O)c1cc(Cl)ccc1OC
CRL-7250
  max response: -7.71%
HEK293
  outcome: inactive
HaCat
  outcome: inactive

## CN(C)CCN(Cc1ccsc1)c1ccccn1
CRL-7250
  max response: -0.513%
HEK293
  max response: -3.25%
HaCat
  outcome: inactive

## CC(C)(C)CC(=O)OCC(=O)[C@@]1(O)CC[C@H]2[C@@H]3CCC4=CC(=O)C=C[C@]4(C)[C@H]3[C@@H](O)C[C@@]21C
CRL-7250
  max response: -1.84%
HEK293
  Potency: 15 µM (active)
HaCat
  outcome: inactive

## Cc1[nH]cnc1-c1ccc(Cl)cc1
CRL-7250
  outcome: inactive
HEK293
  outcome: inactive
HaCat
  max response: -6.75%

## CC(C)(C)C1CCC(CC2=C(O)c3ccccc3C(=O)C2=O)CC1 (configuration not stated)
CRL-7250
  max response: -5.3%
HEK293
  max response: 0.617%
HaCat
  max response: -2.75%

## Cc1ccc(C(=O)Oc2ccc(C(O)CNC(C)(C)C)cc2OC(=O)c2ccc(C)cc2)cc1 (configuration not stated)
CRL-7250
  max response: -6.97%
HEK293
  max response: 1.15%
HaCat
  outcome: inactive

## CC(=O)O[C@H]1CC[C@@]2(C)C(=CC[C@@H]3[C@@H]2CC[C@]2(C)C(C(C)=O)=CC[C@@H]32)C1
CRL-7250
  max response: -17.3%
HEK293
  max response: -0.38%
HaCat
  max response: -12.2%

## CCCOc1ccc2c(c1)CC[C@@H]1[C@@H]2CC[C@]2(C)C(OC)CC[C@@H]12 (some centres not stated)
CRL-7250
  max response: -5.35%
HEK293
  max response: -6.37%
HaCat
  max response: 2.29%

## O=C(O)[C@@H](O)[C@H](O)[C@H](O)[C@@H](O)C(=O)O
CRL-7250
  max response: -8.84%
HEK293
  max response: 3.38%
HaCat
  outcome: inactive

## COc1ccc2c(c1)c(CC(=O)OC/C=C(\C)CC/C=C(\C)CCC=C(C)C)c(C)n2C(=O)c1ccc(Cl)cc1
CRL-7250
  outcome: inactive
HEK293
  max response: -3.27%
HaCat
  outcome: inactive

## OC1(c2ccccc2)CCNCC1
CRL-7250
  max response: 0.914%
HEK293
  max response: 1.58%
HaCat
  max response: -1.01%

## CCOC(=O)N1CCC(Nc2ccc(Cl)cc2N)CC1
CRL-7250
  max response: 2.37%
HEK293
  max response: -13.9%
HaCat
  max response: -14.7%

## O=C1CC2(CCCC2)CC(=O)N1
CRL-7250
  max response: -7.34%
HEK293
  max response: 4.63%
HaCat
  outcome: inactive

## CCCCN(CCCC)C(C(N)=O)c1ccc(OC)cc1 (configuration not stated)
CRL-7250
  outcome: inactive
HEK293
  max response: -5.09%
HaCat
  max response: 2.19%

## Cc1c(N)cccc1C(F)(F)F
CRL-7250
  outcome: inactive
HEK293
  outcome: inactive
HaCat
  outcome: inactive

## CC(C)NC(=O)c1ccc(C=O)cc1
CRL-7250
  max response: -4.83%
HEK293
  outcome: inactive
HaCat
  outcome: inactive

## O=C(O)Cn1c(=O)n(Cc2ccc(Br)cc2F)c(=O)c2ccc(Cl)cc21
CRL-7250
  outcome: inactive
HEK293
  outcome: inactive
HaCat
  max response: 0.662%

## CSc1ccc(/C=C2/C(C)=C(CC(=O)O)c3cc(F)ccc32)cc1
CRL-7250
  outcome: inactive
HEK293
  max response: 0.521%
HaCat
  outcome: inactive

## CCCC(=O)OCOC(=O)C1=C(C)NC(C)=C(C(=O)OC)C1c1cccc(Cl)c1Cl (configuration not stated)
CRL-7250
  max response: 4.76%
HEK293
  max response: 0.879%
HaCat
  outcome: inactive

## COc1ccc(/C(C)=C/C(=O)O)c(OC)c1
CRL-7250
  max response: 0.36%
HEK293
  outcome: inactive
HaCat
  outcome: inactive

## CCCC(=O)Nc1ccc(O)c(C(C)=O)c1
CRL-7250
  max response: -0.565%
HEK293
  outcome: inactive
HaCat
  outcome: inactive

## CC1(C)O[C@@H]2C[C@H]3[C@@H]4C[C@H](F)C5=CC(=O)C=C[C@]5(C)[C@@]4(F)[C@@H](O)C[C@]3(C)[C@]2(C(=O)CO)O1
CRL-7250
  max response: -4.6%
HEK293
  max response: 1.46%
HaCat
  max response: 1.62%

## Cc1ccc(C(C)OC(=O)C2(C)CCC(C(=O)O)C2(C)C)cc1 (configuration not stated)
CRL-7250
  max response: 3.77%
HEK293
  outcome: inactive
HaCat
  outcome: inactive

## CO/N=C(\C(=O)O)c1csc(NC(=O)CCl)n1
CRL-7250
  outcome: inactive
HEK293
  max response: -4.55%
HaCat
  outcome: inactive

## CC(C)(Oc1ccc(Cl)cc1)C(=O)OCCCOC(=O)C(C)(C)Oc1ccc(Cl)cc1
CRL-7250
  max response: -5.16%
HEK293
  max response: -15.3%
HaCat
  max response: -1.93%

## C#CC(C)(CC)OC(=O)c1ccccc1C(=O)O (configuration not stated)
CRL-7250
  max response: -9.5%
HEK293
  max response: 4.2%
HaCat
  max response: -2.23%

## COc1cc2c(cc1OC)C(=O)CC2
CRL-7250
  outcome: inactive
HEK293
  max response: 3.36%
HaCat
  outcome: inactive

## CC1(C)O[C@@H]2C[C@H]3[C@@H]4CCC5=CC(=O)C=C[C@]5(C)[C@@]4(F)[C@@H](O)C[C@]3(C)[C@]2(C(=O)CO)O1
CRL-7250
  max response: -0.473%
HEK293
  max response: -6.9%
HaCat
  max response: -7.17%

## C=CCNc1nc(NCC=C)nc(N2CCN(C(c3ccc(F)cc3)c3ccc(F)cc3)CC2)n1
CRL-7250
  max response: -3.37%
HEK293
  Potency: 8.41 µM (active)
HaCat
  max response: 2.53%

## O=C(O)CCCC[C@@H]1SC[C@@H]2NC(=O)N[C@@H]21
CRL-7250
  outcome: inactive
HEK293
  max response: -6.79%
HaCat
  max response: 4.46%

## O=C(CCCl)NCCc1ccccc1
CRL-7250
  outcome: inactive
HEK293
  max response: -1.92%
HaCat
  max response: 0.301%

## NC(=O)NS(=O)(=O)c1ccc(Cl)cc1
CRL-7250
  outcome: inactive
HEK293
  max response: -19.3%
HaCat
  max response: 0.84%

## Cc1ccc2ccc(Cl)cc2n1
CRL-7250
  outcome: inactive
HEK293
  outcome: inactive
HaCat
  outcome: inactive

## CCCCCCCCCCCC[N+](C)(C)Cc1ccccc1
CRL-7250
  Potency: 4.22 µM (active)
HEK293
  Potency: 0.841 µM (active)
HaCat
  Potency: 4.73 µM (active)

## COc1cc(S(N)(=O)=O)cc(C(=O)O)c1OC
CRL-7250
  max response: 3.62%
HEK293
  max response: -2.74%
HaCat
  max response: 2%

## Nc1ccc([N+](=O)[O-])c(C(F)(F)F)c1
CRL-7250
  max response: 1.39%
HEK293
  max response: 4.93%
HaCat
  outcome: inactive

## CC(=O)c1ccc(O)c(C(N)=O)c1
CRL-7250
  max response: 1.65%
HEK293
  outcome: inactive
HaCat
  outcome: inactive

## O=C(CCOCCOCCOCCOCCC(=O)Nc1c(I)cc(I)c(C(=O)O)c1I)Nc1c(I)cc(I)c(C(=O)O)c1I
CRL-7250
  max response: -8.36%
HEK293
  outcome: inactive
HaCat
  outcome: inactive
